Compounds without any hit were thinned out: in the full panel of roughly 79,000, 15% have a hit. Unmarked numbers belong to inactive results. The source made the active and inactive calls. Rule as the data show it: active = growth inhibition above about 70%; inactive = the rest.

The test is described as follows: NCI Yeast Anticancer Drug Screen. Data for the mlh1 strain (AID 171).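 Also: 0% = growth of vehicle-treated control cultures of the same strain.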 As to conditions: S. cerevisiae mlh1 strain growth inhibition, active compounds read high. The method, then:
Growth inhibition of yeast strains with defined genetic alterations is measured as a screen for potential anti-cancer activity. Selected strains with alterations in DNA damage repair or cell cycle control were exposed to compounds and growth inhibition was measured relative to vehicle treated controls. The strain used in this assay is mlh1

As for `CN(C)CCOc1ccc2c(c1)C/C(=C/c1ncc([N+](=O)[O-])n1C)C2=O`, the growth inhibition by setting is: (at 1.2 µM) 31%; (at 3.7 µM) 36%; (at 11.0 µM) 29%; (at 33.0 µM) 36%; (at 100.0 µM) 62%.

Regarding `CC(C)C1=CC2=C[C@H](O)[C@H]3C(C)(C)CCC[C@]3(C)C2=C(O)C1=O`, the growth inhibition is -13% (at 1.2 µM); 23% (at 3.7 µM); 99% (active) (at 11.0 µM); 99% (active) (at 33.0 µM); 94% (active) (at 100.0 µM).

Consider `Cc1ccc(Cl)c2[nH]c(-c3ccccc3)cc(=O)c12`, for which the growth inhibition was 0% (at 1.2 µM); -2% (at 3.7 µM); -4% (at 11.0 µM); -2% (at 33.0 µM); 0% (at 100.0 µM).

As to `COc1ccc(/C(C)=N/OC(=O)c2c(-c3ccccc3Cl)noc2C)cc1CN1CCOCC1`, the growth inhibition reads like this: (at 1.2 µM) -22%; (at 3.7 µM) -16%; (at 11.0 µM) -27%; (at 33.0 µM) 14%; (at 100.0 µM) 85% (active).

As to `O=C(NCCCCNCCCNC(=O)c1cc(-c2ccccc2)nc2ccccc12)c1cc(-c2ccccc2)nc2ccccc12`, the growth inhibition by setting is: (at 1.2 µM) 0%; (at 3.7 µM) -1%; (at 11.0 µM) 0%; (at 33.0 µM) 63%; (at 100.0 µM) 94% (active).

Regarding `COc1ccc(C2c3cc4c(cc3OC(C)(O)C2C)OCO4)c(OC)c1` (stereo not given), the growth inhibition was 3% (at 1.2 µM); 2% (at 3.7 µM); 3% (at 11.0 µM); 6% (at 33.0 µM); 96% (active) (at 100.0 µM).

Consider `Cc1[nH]c2ccccc2c1C(c1ccc(N)cc1)c1c(C)[nH]c2ccccc12`, for which the growth inhibition is 1% (at 1.2 µM); -1% (at 3.7 µM); -2% (at 11.0 µM); 0% (at 33.0 µM); 50% (at 100.0 µM).

Turning to `CCCC/C=C/C(CC)(C(=O)OCC)C(=O)OCC`, the growth inhibition runs as follows: (at 1.2 µM) -3%; (at 3.7 µM) -6%; (at 11.0 µM) -5%; (at 33.0 µM) -2%; (at 100.0 µM) 5%.

The values are drawn from PubChem BioAssay (NCI).
